Rows were chosen to be rich in hits. Some 3.9% of all compounds tested hit in one or more screens of this group.
BoNT-F LC inh: blocks Botulinum neurotoxin F light chain protease | Multiplex microsphere protease cleavage assay, flow cytometry | inhibition, % at 10 µM | 360,000 tested, 0.22% active | AID 588497; in the data active = inhibition above about 35%, passing the limit was not always enough; inconclusive = no clear call, values can overlap the other calls; note: plate controls were buffer without enzyme for full effect and enzyme alone for no effect
SARS 3CLpro inh: SARS-CoV 3CLpro protease inhibition. P0C6X7. inhibition, % at 6 µM. recombinant SARS-CoV 3CLpro, quenched FRET peptide cleavage. 290,000 tested, 0.14% active; in the data active = inhibition above about 12%
Bead autofluor: counter-screen for toxin protease inhibitors: compound fluorescence. fluorescence intensity (concentration not given with the values). compound autofluorescence counterscreen, microsphere flow cytometry; hits give high values. 360,000 tested, 3.1% active; in the data active = fluorescence intensity above about 16000; inconclusive = no clear call, values can overlap the other calls
DUSP3 inh: blocks human VHR1 dual specificity phosphatase. P51452. recombinant VHR phosphatase, pNPP absorbance. inhibition, % at 13.3 µM. 290,000 tested, 0.52% active; in the data active = inhibition above about 50%
Target sequence (P51452 whole entry, looked up): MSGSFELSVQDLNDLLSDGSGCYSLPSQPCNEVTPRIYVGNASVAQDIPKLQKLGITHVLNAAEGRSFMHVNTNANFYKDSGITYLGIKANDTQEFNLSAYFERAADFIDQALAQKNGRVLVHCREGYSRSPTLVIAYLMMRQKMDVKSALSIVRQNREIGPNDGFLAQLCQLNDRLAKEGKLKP
Anthrax LF inh2: blocks Bacillus anthracis lethal factor protease | inhibition, % at 10 µM | multiplex microsphere protease cleavage assay, LF | AID 588501 | P15917 | 360,000 tested, 0.12% active; note: plate controls were buffer without enzyme for full effect and enzyme alone for no effect
BoNT-A LC inh2: inhibitors of Botulinum neurotoxin A light chain protease; multiplex microsphere protease substrate cleavage, flow cytometry; inhibition, % at 10 µM; 360,000 tested, 0.17% active; note: plate controls were buffer without enzyme for full effect and enzyme alone for no effect
* marks the source's active call; other numbers are inactive results; ? = inconclusive; . = no result given. Cut-off read from the data, not from the text of the source, unless noted: active = inhibition above about 30%; inconclusive = no clear call, values can overlap the other calls; inactive = below that.

SMILES	BoNT-F LC inh	SARS 3CLpro inh	Bead autofluor	DUSP3 inh	Anthrax LF inh2	BoNT-A LC inh2
O=C(CSc1nnc2c(Cl)cc(Cl)cn12)N1CCN(c2ccc(F)cc2)CC1	-3	6	2054	14	-1	0
CSc1ccc(-c2nc(CSCC(=O)NC3CC3)c(C)o2)cc1	-3	-1	4827	-13	-3	-1
Cc1nc(N2CCc3ccccc3C2)[nH]c(=O)c1Cc1ccccc1	1	3	4742	4	3	-1
CC(C)Oc1ccc(CNC(=O)Cn2ccc3cc(S(=O)(=O)N4CCCC4)ccc32)cc1	-5	1	5493	53*	-2	0
CC(=O)n1nc(-c2ccc(Cl)cc2)nc1NCc1ccco1	-5	2	21596*	-5	-1	-3
O=C(Nc1c(C(=O)C2CC2)oc2ccccc12)c1ccc(Cl)cc1	-8	-5	2521	51*	2	-1
COc1ccc(CCC(=O)Nc2c(-c3ccc(N(C)C)cc3)[nH][nH]c2=O)cc1	-1	.	4564	.	0	-1
CC(C)(C)c1ccc(Cn2ccc(-c3ccc4c(c3)OCO4)n2)cc1	-1	-5	19826*	13	-4	1
NNC(=O)c1ccc(S(=O)(=O)N2CCc3ccccc32)cc1	5	5	4640	1	-2	-3
Cn1c(SCC(=O)N2CCN(c3cccc(Cl)c3)CC2)nnc1-c1ccncc1	-2	-3	22921*	-5	0	-1
Cn1c(=O)oc2cc(S(=O)(=O)NCCC(=O)NCCc3ccccc3)ccc21	0	-1	20294*	20	-2	-1
Cc1ccc(C(O)c2ccncc2)cc1 (configuration not stated)	9	1	17116*	39	-13	8
Cc1ccc(S(=O)(=O)NCc2ccc3c(c2)cc(C)n3C)cc1	-110	2	1200	2	-74	81*
CC(C)C(c1nnnn1C1CCCC1)N1CCc2ccccc21 (configuration not stated)	-2	-1	17487*	21	-8	6
CC(C)NC(=O)c1cc(C2CCCCN2S(=O)(=O)c2cccc3cccnc23)on1 (configuration not stated)	4	.	3681	.	7	0
CC(OC(=O)Cc1cccc(C(F)(F)F)c1)C(=O)Nc1ccc(Cl)cn1 (configuration not stated)	7	5	4479	26	-2	-1
CCn1nc(C(=O)OCC(=O)c2c[nH]c3ccccc23)c2ccccc2c1=O	-18	2	10209	7	38*	45*
O=C(NCC1CC1)c1onc(CSc2ccncc2)c1C(=O)NCC1CC1	-5	.	2980	22	0	0
COc1ccc2c(c1)C(=O)N(c1ccc(C)cc1)C(=O)C2	-4	-1	2336	-12	-1	0
CN1CC2(C(=O)c3ccccc3)CN(C)CC(C(=O)c3ccccc3)(C1)C2	2	1	20389*	-5	-1	?
Cn1c(=O)[nH]c(=O)c2c1nc(SCc1ccccc1Cl)n2CC(N)=O	5	2	4297	28	2	-2
CCOC(=O)C1CCN(C(=O)c2sc3ncnc(N4CCC(C)CC4)c3c2C)CC1	2	-2	16307*	9	-2	?
Cc1oc(-c2ccccc2Cl)nc1CS(=O)CC(=O)NCCCN1CC(C)CC(C)C1 (configuration not stated)	-1	-1	5401	52*	0	-1
CC(C)CN(C(=O)CSc1nc2ccccc2o1)c1c(N)n(Cc2ccccc2)c(=O)[nH]c1=O	2	.	3874	.	2	-1
O=C(Nc1c[nH]c(=O)[nH]c1=O)c1ccc2c(c1)C(=O)N(c1cccc([N+](=O)[O-])c1)C2=O	4	-5	5147	34	-4	0
SMILES	BoNT-F LC inh	SARS 3CLpro inh	Bead autofluor	DUSP3 inh	Anthrax LF inh2	BoNT-A LC inh2
CCCN1CCN(C(=O)C2CCN(S(=O)(=O)c3c(C)noc3/C=C/c3ccc(C)cc3)CC2)CC1	-3	1	5477	14	-6	-2
CCN(C[C@H]1N[C@@](CC)(C(=O)OC)[C@H]2C(=O)N(C)C(=O)[C@@H]12)C(=O)c1ccc(C(C)(C)C)cc1	-10	.	3794	.	-9	0
C[C@H](NC(=O)NCc1cccs1)C(=O)O	7	6	21235*	-5	3	3
COCCCNC(=O)c1cccn2c(=O)c3cc4ccccc4cc3nc12	3	-11	24282*	14	8	?
Cn1c(=O)oc2cc(S(=O)(=O)NCc3ccco3)ccc21	4	-2	4388	4	-1	-1
O=C(CCNC(=O)c1ccc(Br)o1)NC1CCCC1	0	-1	16174*	4	-2	?
Cn1c(=O)oc2cc(S(=O)(=O)N3CCN(c4cccc(Cl)c4)CC3)ccc21	1	-3	22890*	30	0	2
NS(=O)(=O)c1cccc(NC(=O)c2ccno2)c1	25	-3	3972	-4	-1	-1
Cc1ccc(-n2c(SCC(=O)NCc3ccco3)nc3c(sc4ccccc43)c2=O)cc1	2	4	10573	-8	-2	0
COc1ccccc1N(CC(=O)N1CCCC1)S(=O)(=O)c1ccc(C)cc1	18	0	3870	2	-8	1
COCCNC(=O)c1ccccc1NC(=O)COc1ccccc1	4	4	20130*	9	2	2
O=C(NCc1ccccc1)c1ccc(-c2ccc(F)cc2)o1	-2	-3	21149*	-8	-1	?
Cc1cc(C)n(CC(O)COCc2ccco2)n1 (configuration not stated)	-2	-1	23131*	12	-2	?
Cc1ccc(C2=NN(CC(=O)NCc3ccco3)C(=O)CC2)cc1	0	2	2565	13	0	0
COc1ccc(N2CCN(C(=O)CSc3nnc4c(C)cc5c(C)cc(C)cc5n34)CC2)cc1	-7	-4	6079	9	0	1
Cc1oc(=O)c(NC(=O)c2cccc(Cl)c2)cc1C(=O)c1ccccc1	1	7	21979*	23	0	?
Cc1cc(C)nc(NS(=O)(=O)c2ccc(NC(=O)Cc3ccccc3)cc2)n1	-9	2	4232	-3	-8	-1
CC(=O)N1CCN(c2ccccc2NC(=O)COc2ccc(Br)cc2)CC1	-6	-3	23694*	37	-4	-1
COc1ccc(C2N(c3ccccc3)C(=O)C2(F)F)cc1OC (configuration not stated)	1	-4	3260	10	-3	1
CC1CCN(S(=O)(=O)c2ccc(S(=O)(=O)N3CCCN(Cc4ccccc4)C3)cc2)CC1	.	2	.	.	.	.
O=C(COc1ccccc1Cl)NCCNC(=O)c1ccccn1	2	-5	3642	33	2	2
CN(C)C(CNc1ccc(S(C)(=O)=O)cc1[N+](=O)[O-])c1ccccc1 (configuration not stated)	-2	-3	6131	26	-5	-2
